Results published in PubChem BioAssay AID1794842 (National Center for Advancing Translational Sciences (NCATS), 2023).
In all, about 2,800 compounds went through this assay and fewer than 10 were called active. Calls come from the whole dose curve; as a rule, active = well fitted curve in the direction sought with a large enough effect; inconclusive = small, poorly fitted or top-dose-only effect, or another doubt; inactive = no such curve, though single readings can be large or run the other way. Only a sample is shown.

target: Metallo-beta-lactamase type 2 (Klebsiella pneumoniae) (UniProt C7C422); assay: qHTS to identify inhibitors of the New Delhi Metallo-beta-lactamase (NDM): Meropenem screen against the machine-based learning selections.; conditions: Purified NDM-1, meropenem hydrolysis, absorbance 300 nm; series mostly up to 38.4 µM
Sequence (C7C422 whole entry, looked up): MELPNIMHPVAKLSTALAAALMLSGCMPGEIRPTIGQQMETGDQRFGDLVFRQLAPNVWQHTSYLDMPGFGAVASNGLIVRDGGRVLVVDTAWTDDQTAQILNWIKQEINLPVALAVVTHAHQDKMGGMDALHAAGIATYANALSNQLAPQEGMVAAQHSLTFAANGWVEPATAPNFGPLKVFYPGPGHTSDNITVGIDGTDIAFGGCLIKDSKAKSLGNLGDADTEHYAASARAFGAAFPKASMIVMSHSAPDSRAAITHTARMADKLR
Text: Assay Submitter (PI): James Inglese Ph.D., Patricia Dranchak Ph.D., Mahesh Aitha Ph.D. Assay Development and Screening Technology Laboratory (ADST) National Center for Advancing Translational Sciences (NCATS), Rockville, MD National Institute of Health (NIH), Bethesda, Maryland The metallo-beta-lactamases (MBL) are a main antibiotic resistance mechanism evolved by bacteria. There is an urgent clinical need for MBL inhibitors to mitigate this growing threat. To support a machine-based learning study, qHTS has been used to experimentally test inhibitors identified by prediction tools.
PROTOCOL TABLE (as described by Inglese et al., 2007) SEQUENCE No. (e.g., 1, 2, 3, etc.); […] (e.g., enzyme, Incubation, Reagent, etc.); VALUE; DESCRIPTION Primary Screen 1; NDM-1; 4 uL of 3 nM enzyme [2 nM final] in 50 mM HEPES (pH 7.0), 1 uM […], 0.01% Tween20; Use BioRaptr to dispense into two sets of Aurora black, clear bottom high base 1536-well plates 2; Compounds; 23 nL; Use Pin Tool (Wako) to transfer DMSO control and library compounds in DMSO 3; Incubate; >30 min 4a; Reagent; 2 uL of 50 uM nitrocefin [16.7 uM final] to one set of assay plates 4b; Reagent; 2 uL of 150 uM meropenem [50 uM final] to second set of assay plates 5a; Incubate; 15 min 5b; Incubate; 30 min 6a; Detector; Absorbance at 485 nm (bandwidth = 5 nm, 25 flashes/well) on Tecan Infinity 6b; Detector; Absorbance at 300 nm (bandwidth = 5 nm, 25 flashes/well) on Tecan Infinity NOTES (numbers refer to sequence above) 1; Column 1 of each plate received assay buffer without enzyme and columns 2-48 received enzyme for a final assay concentration of 2 nM. 2; Control plate contained DMSO in columns 1, 2, 3, and 4. 3; Compound interaction with enzyme. 4; Nitrocefin and meropenem substrates were prepared in the same assay buffer as step 1 for a final assay concentration of 16.7 uM and 50 uM, respectively, and added to all wells across respective sets of assay plates. 5; Default reader settings were applied for absorbance read at 485 nm (nitrocefin) or 300 nm (meropenem), bandwidth = 5 nm, 25 flashes/well. References: Inglese J, Shamu CE, Guy RK. 2007. Reporting data from high-throughput screening of small-molecule libraries. Nat Chem Biol. doi:10.1038/nchembio0807-438 Yasgar A, Shinn P, Jadhav A, Auld D, Michael S, Zheng W, Austin CP, Inglese J, Simeonov A. 2008. Compound Management for Quantitative High-Throughput Screening. J Lab Autom 13:79 - 89. doi:10.1016/j.jala.2007.12.004

outcome, inactive:
Cc1cc(-c2ccccc2)nc(CN2CC[C@@](O)(C3CCC3)[C@H](C)C2)n1
CCOCCN1C(=O)COC[C@@H]1[C@H](O)c1ccc(NC(=O)Cc2ccccc2)cc1
COCC(=O)N[C@H]1C[C@H]2C(=O)NC[C@@H](CCC(=O)N3CCN(c4ccccn4)CC3)N2C1
COc1ccc(OC)c(S(=O)(=O)N2CCCC(Cn3c(C)nc4cccnc43)C2)c1 (stereo not drawn)
O[C@@H]1C[C@@H](c2nc(-c3ccc4c(c3)OCO4)no2)N(Cc2cc3ccccc3o2)C1
CC1=C[C@@H](CNC(=O)COCC(=O)O)[C@H](C(C)C)C[C@H]1Cc1nc2ccc(C)cc2[nH]1
NCCn1cc(C(=O)NCCS(=O)(=O)N2CCCC2)nn1
C=CCN1CCN(C(=O)[C@@H]2Cc3c[nH]c4cccc(c34)[C@H](CC(C)C)N2)CC1
COc1ccc(-c2noc([C@@H]3C[C@H](NCc4ccc(N(C)C)cc4)CN3C)n2)cc1
COc1cc(F)cc(-c2cnc3[nH]cc(CC(=O)NCc4cccnc4)c3c2)c1
Oc1cccc(Nc2cnc3ccc(-c4ccc(F)cc4)nn23)c1
CCc1ccc(-c2nc(C3CC(=O)N(c4ccc(C)cc4)C3)no2)cc1 (stereo not drawn)
COc1ccc([C@@H](NC(=O)c2ccc3cccc(F)c3n2)C2CC(O)C2)cn1 (stereo partly drawn)
COc1ccc(Nc2cc3c(cn2)CN(CCc2ccccc2)CCN3)cc1
COc1ccc(-c2noc([C@@H]3Cc4nc[nH]c4CN3C(=O)Nc3ccc(C)cc3)n2)cc1
CCOC(=O)N1CCN(C(C(=O)O)c2ccc(OC)nc2OC)CC1 (stereo not drawn)
O=C(O)CCC(=O)N1Cc2[nH]cnc2C[C@H]1C(=O)NC1CCCCC1
CO[C@H]1[C@H](NC(=O)COc2ccccc2)c2ccccc2C12CCNCC2
COc1ccc(-c2cc(N3CCCC(NC(=O)c4cccn4C)C3)n[nH]2)cc1 (stereo not drawn)
CC1=C[C@@H](CNC(=O)c2cncnc2)[C@H](C(C)C)C[C@H]1CC(=O)N(C)Cc1ccccc1
CCOCC(=O)N1CCC(N2CC3CC(C2)[C@H]2CCCC(=O)N2C3)CC1 (stereo partly drawn)
NC(=O)c1cccc(-c2cc3c(cn2)CN(Cc2ccncc2)CCN3)c1
Cc1ccc(-c2noc([C@@H]3Cc4nc[nH]c4CN3Cc3ccccc3)n2)cc1
Cn1cc(-c2cnc(NC(=O)c3c[nH]c4ccccc34)c3c2CCO3)cn1
O=C(NCCc1ccc(Cl)cc1)c1nc(-c2cc(Cl)cc(Cl)c2)c2ccccn12
CCCNC(=O)N(C1CCOCC1)C1CCN(C(=O)Nc2c(F)cccc2F)CC1
O=C(Cc1c[nH]c2ncc(-c3ccsc3)cc12)NCc1cccnc1
Cc1ccccc1-c1cnc2n[nH]c(-c3ccccc3)c2n1
CC1(COc2cccnc2)COc2ccc(C(=O)Nc3ccc4[nH]ccc4c3)cc2N1 (stereo not drawn)
O=C(NCCc1cnc[nH]1)C1CCN(C2CCCCC2)CC1
Cc1ccccc1NC(=O)c1cnc2c(c1)N(Cc1ccccc1)CCC2
C=CCCC(CN1CCCOCC1)Oc1ccc(-c2ccccc2)nn1 (stereo not drawn)
COCCc1noc(CN(C)c2cc(C(C)C)nc3ccnn23)n1
CCC(=O)N1CCC(Cc2nc(-c3ccccc3)n[nH]2)CC1
Cc1cc(C(=O)N[C@H](C)c2c(-c3ccc(Cl)cc3)noc2C(=O)O)c(C)o1
CC(=O)Nc1ccc(CN2CCC(N3CCCCCC3=O)CC2)cc1
CC[C@H]1CN(C(=O)C(C)(C)C)CC[C@H]1CC(=O)NCCSC
O=c1[nH]c(-c2ccc(F)cc2)nc2c1CCN(S(=O)(=O)c1cccs1)C2
O=C(O)c1cncc(N2CCC3(CC2)CNC(C(=O)O)C3)n1 (stereo not drawn)
COc1cccc(CN2CCOC[C@H](Oc3cccnc3)C2)c1
O=C(O)[C@H]1C[C@@H](C(=O)NCc2ccccn2)CN(CC2CC2)C1
O=C(CN1C(=O)NC(c2ccccc2Cl)C2=C1COC2=O)Nc1ccc(F)c(Cl)c1 (stereo not drawn)
COc1ccc(CN2CCNc3cnc(Nc4ccccc4)cc3C2)cn1
Cc1noc([C@@H](C)NC(=O)Nc2cccnc2)c1C(=O)O
O=C(CCn1nnc(-c2ccccc2)n1)N1CCCC2(CCNCC2)CC1
CC(C)CCNC1(Cc2cc(CN3CCOCC3)on2)COC1
Cc1noc([C@@H]2CNC[C@H]2CO)n1
O=C(NCc1cccnc1)[C@@H]1C[C@@H](c2ccc(F)cc2)N(Cc2ccccc2)C1
CC1=C[C@@H](CC#N)[C@H](C(C)C)C[C@H]1CC(=O)NC1CC1
c1cncc(Nc2cc3c(cn2)CN(Cc2ccc4[nH]ccc4c2)CCN3)c1
COc1ccc(-c2cc(-c3cccc(C(N)=O)c3)cn3cncc23)cc1
NC(=O)Cc1c[nH]c2ncc(-c3ccc(F)cc3)cc12
O=c1c2nc(NCc3ccccc3)ccc2ncn1Cc1ccccn1
CCCS(=O)(=O)N1CCC(Oc2nccnc2N2CCOCC2)C1 (stereo not drawn)
CCCCCC(=O)Nc1nc2c(s1)C[C@@H]1[C@](C)(CO)[C@H](O)CC[C@@]1(C)[C@@H]2CC(=O)NCc1ccccc1
CC[C@H]1CN(S(=O)(=O)c2c(C)noc2C)CC[C@H]1CC(=O)NCc1ccco1
CC(C)c1noc([C@@H]2C[C@H](NC(=O)Nc3ccc(F)cc3)CN2C)n1
COCCNC(=O)C[C@@H]1C[C@H]2O[C@H](CNC3CCCCC3)[C@@H](O)[C@H]2O1
O=C(CSc1ccncc1)N1CCN2C(=O)N(Cc3ccccc3)C(=O)[C@H]2C1
OC[C@H]1C[C@@H](NCc2cccc3c2OCO3)[C@H](O)[C@@H]1O
c1ccc(-c2cnc(Nc3ccncc3)c3c2CCO3)cc1
CCC[S+](=O)([O-])N1CCN(C(=O)N2CC3CC(C2)[C@H]2CCCC(=O)N2C3)CC1 (stereo partly drawn)
O=C(O)c1cc(-c2cccc(CO)c2)cc(S(=O)(=O)N2CCOCC2)c1
COc1ccc(C2Cn3nnc(C(=O)N4CCN(C(=O)c5cc(F)ccc5Cl)CC4)c3CO2)cc1 (stereo not drawn)
Cc1ccccc1Nc1cnc2ccc(-c3cccc(CO)c3)nn12
COc1ccccc1C(O)c1nc(Nc2ccncc2)n[nH]1 (stereo not drawn)
OC[C@]12CCCN[C@@H]1CCN(Cc1cccc(-c3ccccn3)c1)C2
COC(=O)c1ccc2c(c1)nc1n2[C@@H](CNC(=O)NC2CCCCC2)COC1
COc1cccc(CN[C@@H]2CCC[C@@H](C(=O)NC3CCOCC3)CC(=O)N(C)C2)c1
COCCNC(=O)[C@H]1CCC[C@H]1NC(=O)c1ccc(OC)cc1
CCS(=O)(=O)N1CCC(Cc2nc(-c3cccnc3)n[nH]2)C1 (stereo not drawn)
C=CCc1cc(C2CC(=O)Nc3[nH]ncc32)cc(OCC)c1OC (stereo not drawn)
O=C1CC(c2ccccc2)N(C(=O)C2CC2)CCCN(C(=O)NCc2ccccc2)CCN1 (stereo not drawn)
O=C(NC[C@H]1OC[C@@H](NCc2cnc[nH]2)[C@@H]1O)C1CCCC1
COc1cccc(-c2cnc3[nH]cc(CC(=O)NCc4cccnc4)c3c2)c1
Cn1ccc(NC(=O)c2cnc3c(c2)N([S+](=O)([O-])c2cccnc2)CCC3)n1
CCOc1cc(=O)n2c(c1C(=O)N1CCN(c3ccc(F)cc3)CC1)CCCC2
CC1=C[C@@H](CNC(=O)Cc2ccccc2)[C@H](C(C)C)C[C@H]1Cc1nc2ccncc2[nH]1
Oc1ccccc1CN1CCNc2cnc(-c3ccccc3)cc2C1
CN1C(=O)[C@@H]2C[C@@H](O)CN2C2(CN(CC3CCCCC3)C2)C1=O
O=C(O)c1cccc(CN2CCN(c3ccc4nccn4n3)CC2)n1
CCn1ccc(C(=O)N2CC(c3nnc(-c4ccc(C)cc4)o3)C3(CCOCC3)C2)n1 (stereo not drawn)
O=C(Nc1ccsc1)N[C@H]1C[C@H]2C(=O)NC[C@@H](CCC(=O)N3CCCCC3)N2C1
O=C(Cc1ccccc1F)N1CCC(Oc2ncccc2C(=O)N2CCCCC2)C1 (stereo not drawn)
CC1=C[C@@H](CNCc2ccncc2)[C@H](C(C)C)C[C@H]1Cc1nnc(-c2ccc(C)cc2)o1
Cc1ccccc1-c1[nH]nc2ncc(-c3ccccc3O)nc12
CN1CCCC2(CCN(S(=O)(=O)c3ccc(F)c(F)c3F)C2)C1=O (stereo not drawn)
CN1CCC(N2CCC[C@H]2C(=O)NCc2cc3n(n2)CCCNC3)CC1
O=C(O)C1(Oc2ccc3ccccc3c2)CCN(Cc2ccsc2)CC1
COc1cccc(CN2CCCC3(CCN(C(=O)c4ccc(OC)nc4OC)C3)C2)c1 (stereo not drawn)
COc1ccc(-c2noc([C@@H]3C[C@@H](O)CN3Cc3ncc[nH]3)n2)cc1
CC(C)(O)CCc1cccc(C(=O)NCCNc2cccnc2)c1
COc1cccc(S(=O)(=O)N2C[C@@H](C)[C@](O)(C3CCC3)C2)c1
O=C(O)[C@@H]1CN(C(=O)c2ccc(=O)[nH]c2)C[C@H]1c1ccc2c(c1)OCO2
COC[C@H]1CCCN1Cc1nc(C2(O)CCN(Cc3ccccc3O)CC2)cs1
O=C(NCc1ccccc1)N1CCCCC1c1nc(-c2cnccn2)n[nH]1 (stereo not drawn)
CN1CC2(CCN(C(=O)c3ccccc3-c3nn[nH]n3)CC2)CC1C(=O)O (stereo not drawn)
Nc1ccsc1C(=O)N[C@H](Cc1ccncc1)C1CC(O)C1 (stereo partly drawn)
O=C(NC[C@H]1O[C@@H](CC(=O)N2CCOCC2)[C@H](O)[C@@H]1O)Nc1ccc(F)cc1F
CCn1nc(C)cc1C(=O)N1CCOC[C@H](Oc2cccnc2)C1
O=c1n(-c2ccc([N+](=O)[O-])cc2)nc2n1CCN(Cc1cccc3ccccc13)C2
Cn1cccc1C(=O)N1CC[C@H](NC(=O)NC2CCCCC2)[C@H]1C(=O)N1CCC[C@@H]1C(N)=O
N#Cc1ccc(C(=O)N2C[C@@H]3C[C@H](C2)c2c(/C=C/c4ccc(Cl)cc4)ccc(=O)n2C3)cc1
NC(=O)C1(N2CCCCC2)CCN(Cc2cc3n(n2)CCNC3)CC1
CC(C)(CO)CNC(=O)c1cnc2c(c1)N([S+](=O)([O-])c1cccnc1)CCC2
Cc1nn(C)c2ncc(C(=O)O)c(NC3CC(c4cc(=O)[nH]cn4)C3)c12 (stereo not drawn)
Oc1cccc(CN2CCCC23CCN(c2ccc(C(F)(F)F)cn2)CC3)c1
O=C(O)CCC(=O)N[C@H]1CCN2C(=O)c3cc(-c4ccc(Cl)cc4)ccc3NC(=O)[C@H]12
